# Experimental data published in PubChem BioAssay (EPA / NIEHS).
# Several values for one entry are separate records, joined by “and”; a condition that tells them apart may be missing. Equal values may be shown once. Results filed as inconclusive are left out. Activity calls are given as the source filed them. The calls were made as follows, unless noted: active = hit-call score of the fitted dose curve at least 0.9, where 1 is the maximum; inactive = score below 0.9.
# Experiments:
# [1] = CCTE_Deisenroth_AIME_384WELL_CTox_Inactive: Cytotoxicity Assessment (CTOX) in CCTE's 384-well Estrogen Receptor Transactivation Assay without AIME metabolic competence (metabolism negative), Deisenroth Lab (AID 2284039; active = hit-call score of the fitted dose curve at least 0.9, where 1 is the maximum;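 also: cell viability via live-cell protease substrate cleaved to fluorescent probe; cells exposed 24 h to medium preincubated 2 h with alginate-water beads without S9; loss of fluorescence signal means loss of viability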)
# In short: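 VM7Luc4E2 cells, metabolism-negative arm: test chemicals (0.002–200 uM, 10 points) pre-incubated 2 h with alginate-water microspheres, then medium transferred to cells for 24 h. Viability read as protease-substrate cleavage to fluorescent probe; loss-of-signal, bidirectional fitting.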
# [2] = CCTE_Shafer_MEA_dev_active_electrodes_number: CCTE's Neural Network Formation Assay for Number of Active Electrodes, Shafer Lab (AID 2284040; active = hit-call score of the fitted dose curve at least 0.9, where 1 is the maximum;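 as to AC50: potency for loss of active electrodes versus DMSO so lower counts are hits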)
# In short: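 Primary rat cortical neurons on 16-electrode MEA wells, exposed from day 0 through day 12 with compound renewed at DIV 5 and 9 feeds. Active electrodes (mean firing ≥5 spikes/min) counted at DIV 5, 7, 9, 12; trapezoidal AUC across days, loss-of-signal versus DMSO.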
# [3] = CCTE_Shafer_MEA_dev_burst_rate: CCTE's Neural Network Formation Assay for Burst Rate, Shafer Lab (AID 2284042);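 as to AC50: potency for loss of burst rate below DMSO control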
# In short: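 Primary rat cortical neurons on PEI-coated 48-well MEA plates (laminin added with cells at plating) (16 electrodes/well), exposed from plating to day 12, dosing renewed at DIV 5 and 9. Burst rate averaged over active electrodes, recorded DIV 5, 7, 9, 12, summarized as AUC; loss versus DMSO.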
# [4] = CCTE_Shafer_MEA_dev_bursting_electrodes_number: CCTE's Neural Network Formation Assay for Number of Bursting Electrodes, Shafer Lab (AID 2284043; active = hit-call score of the fitted dose curve at least 0.9, where 1 is the maximum;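 as to AC50: potency is for loss of bursting electrodes relative to DMSO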)
# In short: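 Read-out is the per-well number of electrodes bursting at least once every 2 minutes, recorded on days 5, 7, 9 and 12 and collapsed by trapezoidal area under the curve. Cultures were primary rat cortical neurons on MEA plates, treated continuously from plating.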
# [5] = CCTE_Shafer_MEA_dev_per_burst_interspike_interval: CCTE's Neural Network Formation Assay for Burst Interspike Interval, Shafer Lab (AID 2284044);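 also: mean spike spacing inside bursts as AUC over recordings on days 5 7 9 12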;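 as to AC50: potency for a decrease of within-burst interspike interval below DMSO level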
# In short: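 Rat cortical primary cultures, 16 electrodes/well; compound from plating, renewed with full media change DIV 5 and 9. Spikes via adaptive detector; per-burst ISI well-mean over active bursting electrodes; AUC of DIV 5/7/9/12 recordings; loss-direction fit vs DMSO.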
# [6] = CCTE_Shafer_MEA_dev_burst_duration_mean: CCTE's Neural Network Formation Assay for Mean Burst Duration, Shafer Lab (AID 2284045);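 as to AC50: curve fitted for loss meaning shorter burst duration than DMSO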
# In short: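 Read-out: average first-to-last-spike interval within single-electrode bursts, averaged over bursting electrodes per well, then summarised as area under the curve across days 5, 7, 9 and 12. Developing rat cortical networks were exposed from day 0.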
# [7] = CCTE_Shafer_MEA_dev_inter_network_spike_interval_mean: CCTE's Neural Network Formation Assay for Mean Inter-network Spike Interval, Shafer Lab (AID 2284047);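 as to AC50: potency for a decrease in mean inter-network spike interval below DMSO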
# In short: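 Primary rat cortical neurons on 16-electrode MEA wells, exposed from plating day 0 through DIV 12, compound renewed at DIV 5 and 9 media changes. Mean interval between network-spike peaks recorded DIV 5, 7, 9, 12; collapsed as trapezoidal AUC, fitted downward versus DMSO.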
# [8] = CCTE_Shafer_MEA_dev_network_spike_number: CCTE's Neural Network Formation Assay for Number of Network Spikes, Shafer Lab (AID 2284048);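 also: synchronized bursts across electrodes counted on days 5 7 9 12 and integrated as AUC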;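 as to AC50: fit as a loss of signal meaning fewer network spikes than DMSO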
# In short: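 Developing networks of primary rat cortical neurons are treated over 12 days starting at plating, with media and compound fully replaced on DIV 5 and 9. Network spike counts from four recording days are integrated as trapezoidal AUC.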
# [9] = CCTE_Shafer_MEA_dev_network_spike_peak: CCTE's Neural Network Formation Assay for Mean Number of Electrodes in Network Spike, Shafer Lab (AID 2284049);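 as to AC50: fitted for loss of signal meaning fewer electrodes in network spikes than DMSO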
# In short: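 Rat cortical primary culture, 1.5 x 10^5 cells/well, 48-well MEA (16 electrodes/well). Dosing day 0 through DIV 12, full media/compound exchange DIV 5, 9. AxIS adaptive spike detection; AUC over days 5/7/9/12; loss-of-signal vs DMSO.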
# [10] = CCTE_Shafer_MEA_dev_spike_duration_mean: CCTE's Neural Network Formation Assay for Mean Spike Duration, Shafer Lab (AID 2284051);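 also: mean network spike duration pooled as area under curve over DIV 5 to 12 recordings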;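 as to AC50: potency for a decrease in mean network spike duration versus DMSO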
# In short: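 Primary rat cortical neurons on 16-electrode MEA wells (PEI-coated, laminin in plating drop), exposed from plating through DIV 12 with compound renewed at DIV 5 and 9. Mean network-spike duration recorded DIV 5, 7, 9, 12; trapezoidal AUC across days, DMSO baseline.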
# [11] = CCTE_Shafer_MEA_dev_network_spike_duration_std: CCTE's Neural Network Formation Assay for Standard Deviation of Network Spike Duration, Shafer Lab (AID 2284052);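 also: area under curve of spike duration SD across recording days 5 to 12; hits are decreases in network spike duration SD versus DMSO vehicle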
# In short: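 Primary rat cortical neurons on PEI-coated 16-electrode MEA wells, exposed from plating day 0 through day 12 with compound renewed at DIV 5 and 9. Network spike duration SD recorded on days 5, 7, 9, 12, collapsed as trapezoidal AUC; loss-of-signal fit versus DMSO.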
# [12] = CCTE_Shafer_MEA_dev_per_network_spike_spike_percent: CCTE's Neural Network Formation Assay for Percent of Spikes in a Network Spike, Shafer Lab (AID 2284054)
# In short: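 Rat primary cortical cultures, 1.5 x 10^5 cells/well on MEA. Continuous compound exposure d0–12, medium/compound renewed DIV 5, 9. Network-spike spike % (0.05 s peak window), AUC over 4 recordings, DMSO baseline.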
# [13] = CCTE_Shafer_MEA_dev_LDH: CCTE's Lactate Dehydrogenase Assay for Cytotoxicity in the Neural Network Formation Assay, Shafer Lab (AID 2284068; active = hit-call score of the fitted dose curve at least 0.9, where 1 is the maximum;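 also: exposure for twelve days from plating with re-dosing on DIV 5 and 9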)
# In short: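 Primary rat cortical neurons were plated on PEI/laminin MEA plates and exposed from day 0 for twelve days, with compound renewed at DIV 5 and 9. Cytotoxicity was determined by spectrophotometric LDH assay relative to DMSO.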
# [14] = CCTE_Shafer_MEA_dev_AB: CCTE's Alamar Blue Assay for Cytotoxicity in the Neural Network Formation Assay, Shafer Lab (AID 2284083; active = hit-call score of the fitted dose curve at least 0.9, where 1 is the maximum;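 also: twelve days of exposure from plating with re-dosing on DIV 5 and 9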)
# In short: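 Primary rat cortical neurons on PEI-coated 48-well MEA plates, 1.5 x 10^5 cells/well in laminin drop; compound exposure from day 0 of plating for twelve days, renewed at medium changes on DIV 5 and 9. Viability read as resazurin reduction by fluorescence, relative to DMSO.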
# DIO2 (gene 1734) = test: CCTE_GLTED_hDIO2: CCTE's human Deiodinase 2 (DIO2) Inhibition Assay, Great Lakes Toxicology and Ecology Division (GLTED) Lab (AID 2284050; active = hit-call score of the fitted dose curve at least 0.9, where 1 is the maximum)
# In short: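 Cell-free human DIO2 incubated 3 h with chemical; liberated iodide quantified by Sandell-Kolthoff absorbance. Triplicate plates; loss of signal fitted vs DMSO.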
# DIO3 (gene 1735) = test: CCTE_GLTED_hDIO3: CCTE's human Deiodinase 3 (DIO3) Inhibition Assay, Great Lakes Toxicology and Ecology Division (GLTED) Lab (AID 2284055; active = hit-call score of the fitted dose curve at least 0.9, where 1 is the maximum;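 also: potency is for inhibition seen as loss of released iodide signal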)
# In short: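 Human DIO3 from an adenovirus expression system is incubated 3 h with test chemical. Released iodide is quantified by Sandell-Kolthoff absorbance, in triplicate plates. Loss of signal is fitted relative to DMSO.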
# [15] = target: Estrogen receptor (Homo sapiens) (UniProt P03372); test: CCTE_Deisenroth_AIME_384WELL_LUC_Shift: CCTE's 384-well Estrogen Receptor Transactivation Assay with AIME metabolic competence data shift (ERTA luciferase; difference in metabolism positive and negative), Deisenroth Lab (AID 2284041);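 also: shift is response with S9 minus without S9 so positive means metabolism raised ER signal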
# In short: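 Test chemicals (0.002–200 uM, 10-point) were pre-incubated 2 h with alginate microspheres containing phenobarbital/beta-naphthoflavone-induced male Sprague Dawley rat liver S9 or water, then medium was transferred to VM7Luc4E2 cells for 24 h luciferase readout; shift = S9-positive minus S9-negative normalized response.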
# Estrogen receptor (Homo sapiens), sequence (P03372 whole entry, looked up): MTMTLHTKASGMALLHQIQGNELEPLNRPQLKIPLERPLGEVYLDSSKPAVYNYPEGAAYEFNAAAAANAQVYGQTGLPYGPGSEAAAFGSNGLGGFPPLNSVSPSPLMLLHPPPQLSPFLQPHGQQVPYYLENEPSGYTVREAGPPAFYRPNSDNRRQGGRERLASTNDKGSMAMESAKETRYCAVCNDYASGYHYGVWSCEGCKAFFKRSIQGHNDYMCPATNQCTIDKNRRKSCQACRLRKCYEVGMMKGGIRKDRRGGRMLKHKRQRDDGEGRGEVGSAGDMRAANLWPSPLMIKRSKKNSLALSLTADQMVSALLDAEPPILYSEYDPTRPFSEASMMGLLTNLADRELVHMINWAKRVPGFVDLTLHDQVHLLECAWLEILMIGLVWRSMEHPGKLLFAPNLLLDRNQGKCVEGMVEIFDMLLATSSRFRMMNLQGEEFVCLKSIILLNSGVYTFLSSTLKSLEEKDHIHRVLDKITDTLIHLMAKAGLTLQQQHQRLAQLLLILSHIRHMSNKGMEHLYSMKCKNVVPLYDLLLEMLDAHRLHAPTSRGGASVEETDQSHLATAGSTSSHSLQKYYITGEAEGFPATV
compound,measurement,setting,value
CON=C(C(=O)OC)c1ccccc1CON=C(C)c1cccc(C(F)(F)F)c1,outcome,[1],inactive
same,AC50,[2],775 nM (active) and 838 nM (active)
same,AC50,[3],655 nM (active) and 1.28 µM (active)
same,AC50,[4],728 nM (active) and 758 nM (active)
same,AC50,[5],1.53 µM (active) and 2.32 µM (active)
same,AC50,[6],674 nM (active) and 995 nM (active)
same,AC50,[7],969 nM (active) and 1.72 µM (active)
same,AC50,[8],632 nM (active) and 884 nM (active)
same,AC50,[9],871 nM (active) and 742 nM (active)
same,AC50,[10],603 nM (active) and 625 nM (active)
same,AC50,[11],642 nM (active) and 886 nM (active)
same,AC50,[12],981 nM (active) and 686 nM (active)
same,AC50,[13],326 nM (active) and 299 nM (active)
same,AC50,[14],1.26 µM (active) and 437 nM (active)
CCOP(=O)(SC(C)CC)N1CCSC1=O (stereo not drawn),outcome,[1],inactive
same,outcome,[2],inactive
same,outcome,[3],inactive
same,outcome,[5],inactive
same,outcome,[6],inactive
same,outcome,[7],inactive
same,outcome,[8],inactive
same,outcome,[9],inactive
same,outcome,[10],inactive
same,outcome,[11],inactive
same,outcome,[12],inactive
same,AC50,[13],50 µM (active)
O=C(O)c1cc(Oc2ccc(C(F)(F)F)cc2Cl)ccc1[N+](=O)[O-],outcome,[1],inactive
CN(C)[C@@H]1C(=O)C(C(N)=O)=C(O)[C@@]2(O)C(=O)C3=C(O)c4c(O)cccc4[C@@](C)(O)[C@H]3[C@H](O)[C@@H]12,outcome,[1],inactive
same,AC50,[2],50 µM (active)
same,outcome,[3],inactive
same,AC50,[4],22.7 µM (active)
same,outcome,[5],inactive
same,outcome,[6],inactive
same,outcome,[7],inactive
same,outcome,[8],inactive
same,AC50,[9],50 µM (active)
same,AC50,DIO2 (gene 1734),100 µM (active) and 61.6 µM (active)
same,AC50,[10],66.2 µM (active)
same,outcome,[11],inactive
same,AC50,[12],89.4 µM (active)
same,AC50,DIO3 (gene 1735),71.9 µM (active) and 25.6 µM (active) and 24.8 µM (active)
same,AC50,[13],77.7 µM (active)
same,AC50,[14],50 µM (active)
CC(C1CC1)C(O)(Cn1cncn1)c1ccc(Cl)cc1 (stereo not drawn),outcome,[1],inactive
CC(C)N(C(=O)SCC(Cl)=C(Cl)Cl)C(C)C,outcome,[1],inactive
same,AC50,[2],27 µM (active)
same,outcome,[3],inactive
same,AC50,[4],15 µM (active)
same,outcome,[6],inactive
same,outcome,[7],inactive
same,outcome,[8],inactive
same,AC50,[9],15 µM (active)
same,AC50,[10],27.3 µM (active)
same,outcome,[11],inactive
same,AC50,[12],15 µM (active)
same,AC50,[13],10.7 µM (active)
same,AC50,[14],21.8 µM (active)
Nc1nc(N)nc(NC2CC2)n1,outcome,[1],inactive
CCOP(=S)(OCC)SCCSCC,outcome,[1],inactive
same,outcome,[2],inactive
same,outcome,[3],inactive
same,outcome,[4],inactive
same,outcome,[5],inactive
same,outcome,[6],inactive
same,outcome,[7],inactive
same,outcome,[8],inactive
same,outcome,[9],inactive
same,outcome,[10],inactive
same,outcome,[11],inactive
same,outcome,[12],inactive
same,outcome,[13],inactive
same,outcome,[14],inactive
COP(=O)(NC(C)=O)SC (stereo not drawn),outcome,[1],inactive
same,outcome,[2],inactive
same,outcome,[3],inactive
same,outcome,[4],inactive
same,outcome,[5],inactive
same,outcome,[6],inactive
same,outcome,[7],inactive
same,outcome,[8],inactive
same,outcome,[9],inactive
same,outcome,[10],inactive
same,outcome,[11],inactive
same,outcome,[12],inactive
same,outcome,[13],inactive
CCC(=O)Nc1ccc(Cl)c(Cl)c1,outcome,[1],inactive
N#CSCSC#N,outcome,[1],inactive
CC(COc1ccc(Oc2ccccc2)cc1)Oc1ccccn1 (stereo not drawn),outcome,[1],inactive
CSc1nc(NC(C)C)nc(NC(C)C)n1,outcome,[1],inactive
same,outcome,[15],inactive
COP(=O)(OC)SCn1c(=O)oc2cc(Cl)cnc21,AC50,[1],100 µM (active)
same,AC50,[15],71.1 µM (active)
COc1ccc(C(=CC(=O)N2CCOCC2)c2ccc(Cl)cc2)cc1OC,outcome,[1],inactive
CCC(=NOC/C=C/Cl)C1=C(O)CC(C2CCOCC2)CC1=O (stereo not drawn),outcome,[1],inactive
CCC(CC)Nc1c([N+](=O)[O-])cc(C)c(C)c1[N+](=O)[O-],outcome,[1],inactive
C#CCC1=C(C)C(OC(=O)C2C(C=C(C)C)C2(C)C)CC1=O (stereo not drawn),AC50,[1],144 µM (active)
same,outcome,[2],inactive
same,outcome,[3],inactive
same,AC50,[4],4.27 µM (active)
same,outcome,[5],inactive
same,outcome,[6],inactive
same,AC50,[7],9.95 µM (active)
same,outcome,[8],inactive
same,outcome,[9],inactive
same,AC50,DIO2 (gene 1734),42.4 µM (active)
same,outcome,[10],inactive
same,outcome,[11],inactive
same,AC50,[12],2.64 µM (active)
same,AC50,DIO3 (gene 1735),34.5 µM (active)
same,outcome,[14],inactive
CCOP(=S)(OCC)Oc1ccc2c(C)c(Cl)c(=O)oc2c1,outcome,[1],inactive
same,AC50,[2],65.8 µM (active)
same,outcome,[3],inactive
same,AC50,[4],50 µM (active)
same,outcome,[5],inactive
same,outcome,[6],inactive
same,outcome,[7],inactive
same,outcome,[8],inactive
same,AC50,[9],50 µM (active)
same,outcome,[11],inactive
same,AC50,[12],82.2 µM (active)
same,AC50,[13],76.4 µM (active)
same,AC50,[14],78.4 µM (active)
